High-throughput results (PubChem)
This is a sample that favours compounds with a hit; in the whole collection about 8.8% have one here.
IL-1B inflam inh – inhibitors of inflammasome signaling (IL-1 beta secretion) | activity change, % at 57.5 µM | THP-1 LPS/ATP IL-1B secretion, AlphaLISA, 16 h; stronger effect = lower value | hit rate 4.7% among 360,000; in the data active = activity change below about -50%; inconclusive = mostly about -30% to -49%
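Secreted IL-1B measured by AlphaLISA bead assay after 16 h compound exposure of THP-1 cells; compounds (final up to 57.5 uM) added 1 h before LPS (250 ng/mL) and ATP (1.25 mM) stimulation; lower signal means less secretion.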
HT1080 IDH1KD tx – kills HT-1080 cells with IDH1 knockdown; HT-1080 IDH1 knockdown viability, ATP luminescence, 48 h; Potency, µM (highest dose often 46.1 µM), hits mostly cytotoxic; hit rate 2% among 360,000
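Knockdown cells (IDH1KD HT-1080) received compounds 2 h after plating at 750 cells/well and were kept 48 h at 37 °C in 5% FBS RPMI. A CellTiter-Glo luminescence read gave % activity for curve fitting.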
KB-V1 cytotox – kills drug-selected multidrug resistant KB-V1 cells; Potency, µM (highest dose often 46.1 µM), usual class: cytotoxic; hit rate 3.4% among 400,000; KB-V1 MDR cells viability, CellTiter-Glo, 72 h; note: nearly all actives have a fitted effect of over 60% in size
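Following 72 h at 37 degrees C with compound, KB-V1 cell viability was read by CellTiter-Glo luminescence, medium being phenol-red-free DMEM plus 10% FBS; concentration-response parameters came from normalized, curve-fitted qHTS data.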
KB-3-1 cytotox – kills parental KB-3-1 adenocarcinoma cells; KB-3-1 viability, CellTiter-Glo ATP luminescence, 72 h; Potency, µM (highest dose often 46.1 µM), actives largely listed as cytotoxic; hit rate 1.4% among 400,000; note: nearly all actives have a fitted effect of over 60% in size
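Cells are dispensed, compounds pinned in, plates held at 37 °C for 72 h, then CellTiter-Glo is added and luminescence read after 10 minutes. Cell line: parental KB-3-1 in phenol-red-free DMEM, 10% FBS.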
HT1080-NT tox – kills 2HG-producing HT-1080-NT fibrosarcoma cells. HT-1080-NT fibrosarcoma viability, CellTiter-Glo ATP luminescence, 48 h. Potency, µM (highest dose often 46.1 µM), most hits filed as cytotoxic. hit rate 1.6% among 360,000. AID 686970;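 note: NT is the 2HG producing partner of a matched IDH1 knockdown line; nearly all actives have a fitted effect of over 55% in size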
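Luminescent CellTiter-Glo readout after 48 hours of compound exposure at 37 degrees C defined viability of HT-1080-NT cells. Activity was normalized to DMSO wells and cell-free media wells; concentration-response curves were fitted and assigned curve classes.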
Large screens that a line does not name were inactive. Unless noted, calls come from the whole dose curve; as a rule, active = well fitted curve in the direction sought with a large enough effect; inconclusive = small, poorly fitted or top-dose-only effect, or another doubt; inactive = no such curve, though single readings can be large; an effect the other way counts as inactive or inconclusive.

O=C(CSc1ncc2c(n1)-c1cc(Cl)ccc1N(Cc1ccccc1)S2(=O)=O)Nc1ccc(F)cc1F	KB-V1 cytotox 13µM (no result: IL-1B inflam inh, HT1080 IDH1KD tx, HT1080-NT tox)
S=C(NCC1CCCO1)c1ccc(Br)cc1 (stereo not drawn)	IL-1B inflam inh -84.5
O=[N+]([O-])c1c(C(Cl)Cl)nn(-c2ccc(Cl)cc2)c1N1CCCCC1	KB-V1 cytotox inconclusive
COC(=O)c1ccccc1NC(=O)c1cc2nc(-c3ccccc3)cc(-c3ccccc3)n2n1	none (no result: IL-1B inflam inh, HT1080 IDH1KD tx, HT1080-NT tox)
COc1ccccc1NC(=O)c1cc2c(n(-c3ccc(C)cc3)c1=O)CC(C)(C)CC2=O	KB-V1 cytotox inconclusive (no result: IL-1B inflam inh, HT1080 IDH1KD tx, HT1080-NT tox)
CCN(CC)C(=S)NC(=O)c1ccc(OC)c(Br)c1	none
CC(=O)c1c(C)[nH]c(C(=O)OCC(=O)Nc2cccc(S(=O)(=O)N3CCCC3)c2)c1C	KB-V1 cytotox inconclusive, KB-3-1 cytotox 2.3µM
CN(CC(=O)Nc1ccc(F)cc1)C(=O)COC(=O)/C=C/c1ccc(OC(F)F)cc1	IL-1B inflam inh -87
CC(NC(=O)CCn1nc(-c2ccc(Cl)cc2)ccc1=O)c1ccccc1 (stereo not drawn)	none
COc1cc2nc(C3CCC3)nc(N3CCN(c4ccccc4OC)CC3)c2cc1OC	KB-V1 cytotox 7.31µM
O=C(/C(=C/c1ccc(Cl)cc1)c1nc2ccccc2[nH]1)c1ccccc1	IL-1B inflam inh -101, HT1080 IDH1KD tx 4.1µM, KB-V1 cytotox inconclusive, KB-3-1 cytotox 5.2µM, HT1080-NT tox 2.9µM
Cc1ccc(-n2ncc3c(=O)n(CC(=O)N(C)C)cnc32)cc1	none
Cc1ccc(C#N)c(SCCN2CCCCC2)n1	none
Cc1ccc(NC(=O)Cn2c(=O)n(-c3ccc(C)cc3)c(=O)c3c2cnn3C)cc1	none (no result: IL-1B inflam inh, HT1080 IDH1KD tx, HT1080-NT tox)
Cc1ccc2cc(C#N)c(NCCNC(=O)C3CC3)nc2c1C	IL-1B inflam inh inconclusive, KB-V1 cytotox 3.7µM, KB-3-1 cytotox inconclusive
O=C(Nc1ccccn1)c1cccc(S(=O)(=O)N2CCCC2)c1	none (no result: KB-V1 cytotox, KB-3-1 cytotox)
Nc1cc2c(cc1Br)-c1ccc(F)cc1C2O (stereo not drawn)	none
CCC(c1nnnn1CCOC)N(Cc1ccc(C)cc1)Cc1cc2cc(OC)ccc2[nH]c1=O (stereo not drawn)	KB-V1 cytotox 23µM, KB-3-1 cytotox inconclusive
Cc1cc(N2CCN(C)CC2)nc2ccc(NC(=S)NCCC(C)C)cc12	HT1080-NT tox inconclusive
CCCN=C(C)c1c(-c2ccccc2)[nH]n(-c2nc3ccccc3s2)c1=O	KB-V1 cytotox 8.2µM
Clc1ccccc1CNc1nc2ccccc2c2nc(-c3cccnc3)nn12	none (no result: IL-1B inflam inh, HT1080 IDH1KD tx, HT1080-NT tox)
O=C(CSc1nc(Cc2ccccc2)nc2ccccc12)c1ccc2c(c1)OCCO2	KB-V1 cytotox inconclusive, HT1080-NT tox inconclusive
CCCCCc1c(O)c2ccccc2[nH]c1=O	KB-V1 cytotox 16.4µM
O=C(NCc1cccc(C(F)(F)F)c1)C1C(=O)Nc2ccccc2C(=O)N1C1CCCC1 (stereo not drawn)	KB-V1 cytotox inconclusive
c1csc(-c2nn3c(Cn4nnc5ccccc54)nnc3s2)c1	KB-V1 cytotox 15µM, KB-3-1 cytotox inconclusive
CN1CCN(S(=O)(=O)c2ccc(NC(=O)c3ccc(Br)o3)cc2)CC1	KB-V1 cytotox 9.2µM
COc1ccc(O)c(-c2cc(-c3ccccc3[N+](=O)[O-])[nH]n2)c1	KB-3-1 cytotox inconclusive
NC(N)=NS(=O)(=O)c1ccc(NC(=S)NC(=O)c2ccc3c(c2)OCO3)cc1	none
CCOc1ccc(CCNC(=O)c2sc3ncccc3c2-n2c(C)ccc2C)cc1	none (no result: IL-1B inflam inh, HT1080 IDH1KD tx, HT1080-NT tox)
O=C(CCCN1C(=O)/C(=C/c2cccs2)SC1=S)Nc1cccc(O)c1	IL-1B inflam inh -94, HT1080 IDH1KD tx 16µM, HT1080-NT tox inconclusive
C=C1C(=O)OCC2C(C(=O)O)=CC3C(C)C(C)=CC123 (stereo not drawn)	IL-1B inflam inh -70, HT1080 IDH1KD tx inconclusive, KB-V1 cytotox inconclusive, KB-3-1 cytotox inconclusive
O=C(NC(c1ccccc1)c1ccccc1)C1(c2cccs2)CCOCC1	KB-V1 cytotox 5.17µM
CCOc1cc(CNc2ccc3c(c2)OCCO3)cc(Br)c1OC	HT1080 IDH1KD tx 1.5µM, KB-V1 cytotox 2.1µM, KB-3-1 cytotox 1.6µM, HT1080-NT tox 2.3µM
COc1ccc(C)cc1S(=O)(=O)N1CCN(C(=O)c2ncoc2-c2ccc(C)cc2)CC1	IL-1B inflam inh -53
CCC(=NCCc1c(C)[nH]c2ccc(OC(F)(F)F)cc12)C1=C(O)CC(c2ccccc2)CC1=O (stereo not drawn)	HT1080 IDH1KD tx 5.8µM, KB-V1 cytotox 2.9µM, KB-3-1 cytotox 4.1µM, HT1080-NT tox 4.1µM
C=CCOc1cccc(C(=O)/C=C2/C(=O)Nc3ccccc32)c1	IL-1B inflam inh inconclusive, HT1080 IDH1KD tx inconclusive, KB-3-1 cytotox inconclusive, HT1080-NT tox 18µM
CCCn1c(C(C)NC(C)=O)nc2ccccc21 (stereo not drawn)	none
Cc1cccc(N(C)S(=O)(=O)c2ccc3c(c2)C(C)(C)C(=O)N3C)c1	none
COc1ccc(Br)cc1CNC(=O)c1cc2n(n1)CCCN(Cc1ccc(C)cc1)C2=O	none (no result: IL-1B inflam inh, HT1080 IDH1KD tx, HT1080-NT tox)
Cc1ccc(/C=C/C(=O)Nn2cnnc2)cc1	IL-1B inflam inh -115, HT1080 IDH1KD tx inconclusive, HT1080-NT tox inconclusive
C/C(=N\Nc1ccc(Cl)c(Cl)c1)c1ccc(-n2ccnc2)cc1	IL-1B inflam inh -65
CCC(C)(C(=O)NC1CCCCC1)N(CC1CCCO1)C(=O)CNC(=O)c1ccccc1 (stereo not drawn)	KB-V1 cytotox inconclusive
CCC(=O)N(c1nnc(SCC(=O)c2ccc[nH]2)s1)C1CC1	KB-V1 cytotox 12µM
COc1ccc(Nc2nc3[nH]c(=O)cc(O)c3s2)cc1	none
O=C(NCc1ccco1)C(c1ccco1)N(Cc1cccs1)C(=O)Cn1nnc2ccccc21 (stereo not drawn)	none
O=C(CCc1nnc(CCCc2ccccc2)o1)NCC(F)(F)F	none
CNc1ccccc(C(=O)/C=C/c2ccccc2OC)c1=O	IL-1B inflam inh -104.2, KB-V1 cytotox 14.6µM, KB-3-1 cytotox inconclusive
CCOC(=O)c1noc2ncn(Cc3ccc([N+](=O)[O-])cc3)c(=O)c12	none (no result: IL-1B inflam inh, HT1080 IDH1KD tx, HT1080-NT tox)
Cc1cccc(N/C(N)=N/c2nc(C)c(Cc3ccccc3)c(=O)[nH]2)c1	KB-3-1 cytotox 20.6µM
CCCCn1c(SCC(=O)Nc2cccc(OC)c2)nc2c(sc3ccccc32)c1=O	none (no result: IL-1B inflam inh, HT1080 IDH1KD tx, HT1080-NT tox)
O=C(CCCl)Nc1cc(SCCO)cc([N+](=O)[O-])c1	none
